Experimental data: PubChem BioAssay (EPA / NIEHS)
Values joined by “and” are separate entries in the source; they are usually repeats but may differ in a detail not shown here. Equal values may be shown once. Records with an inconclusive call do not appear. A structure can be active in one record and inactive in another. Active and inactive are the calls of the source. How the source made its calls: active means hit-call score of the fitted dose curve at least 0.9, where 1 is the maximum; inconclusive means response in the unintended direction; inactive means score below 0.9.

How the values were obtained:
[1] = TOX21_p53_BLA_p2_viability: Viability Assessment in the Tox21 HCT-116 p53 Agonism Beta-lactamase Assay, Phase 2 (AID 2283591);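 further: compound exposure lasted 16 h at 37 °C; actives lower the ATP signal meaning cytotoxicity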
Summary of the method: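 HCT116 p53-bla cells, 4000/well, dosed after 5 h plating (217-fold dilution of DMSO stocks) and incubated 16 h at 37C. Viability taken as cellular ATP by CellTiter-Glo luminescence after 30 min RT; signal loss marks cytotoxicity.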

[2] = target: Cellular tumor antigen p53 (Homo sapiens) (UniProt P04637); assay: TOX21_p53_BLA_p3_ratio: Tox21 HCT-116 p53 Agonism Beta-lactamase Assay, Ratio, Phase 3 (AID 2283596)
Summary of the method: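 HCT116 p53-bla cells (4000/well) given compound in DMSO (217-fold dilution) after 5 h, incubated 16 h at 37C. CCF4-AM substrate 2 h at room temperature; 460/530 nm emission ratio, gain fitted against DMSO.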

[3] = target: Cellular tumor antigen p53 (Homo sapiens) (UniProt P04637); assay: TOX21_p53_BLA_p5_ratio: Tox21 HCT-116 p53 Agonism Beta-lactamase Assay, Ratio, Phase 5 (AID 2283599)
Summary of the method: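 HCT-116 p53-bla cells (4000/well) plated 5 h, dosed with compound (217-fold DMSO dilution) for 16 h at 37 C; CCF4-AM substrate 2 h at room temperature. Activity is the 460/530 nm emission ratio (405 nm excitation), fitted in gain-of-signal direction versus DMSO.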

[4] = target: Cellular tumor antigen p53 (Homo sapiens) (UniProt P04637); assay: TOX21_p53_BLA_p4_ratio: Tox21 HCT-116 p53 Agonism Beta-lactamase Assay, Ratio, Phase 4 (AID 2283601)
Summary of the method: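 HCT-116 p53 beta-lactamase reporter cells (4000/well) preincubated 5 h, then compound (217-fold dilution of DMSO stock) for 16 h at 37C. CCF4-AM substrate added 2 h at room temperature; 460/530 nm emission ratio fitted upward versus DMSO.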

[5] = tested on: Thyroperoxidase (TPO), gene 54314; assay: CCTE_Simmons_AUR_rTPO: CCTE's Amplex UltraRed Assay for Thyroperoxidase (TPO) Inhibition, Simmons Lab (AID 2283662);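 further: potency for loss of signal meaning inhibition of peroxidase activity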
Summary of the method: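 Rat thyroid microsomal TPO + 25 uM AUR in 200 mM K phosphate; cpd 5 nM–87.5 uM [final], 8 conc, 0.5% DMSO; 300 uM H2O2 starts rxn; 37C dark 30 min; endpoint FI 544/590 nm; n=3.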

[6] = CCTE_Simmons_CellTiterGLO_HEK293T: Viability Assessment in CCTE's Assays for Thyroperoxidase (TPO) Inhibition, Simmons Lab (AID 2283665);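 on AC50: cells exposed to compound for 24 h before readout; actives reduce ATP signal below DMSO vehicle meaning cytotoxicity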
Summary of the method: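 HEK293T cells in DMEM with 1% FBS, dosed 24 h at 37C with 8 concentrations, 5 nM–87.5 uM final, 0.5% DMSO. ATP measured by CellTiter Glo luminescence; loss of signal vs DMSO, three biological replicates.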

[7] = target: Luciferin 4-monooxygenase (Photinus pyralis) (UniProt P08659); assay: CCTE_Simmons_QuantiLum_inhib_2: CCTE's Firefly Luciferase Inhibition Assay, Simmons Lab (AID 2283767);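 on AC50: potency for inhibitors that lower luciferase luminescence relative to DMSO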
Summary of the method: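 Cell-free recombinant firefly luciferase (5 ng/well) in 200mM potassium phosphate with 1 mg/ml BSA, 30 min at 37C with 8 concentrations from 5 nM to 87.5 uM [final], 0.5% DMSO. Luminescence read after D-luciferin (150uM)/dATP (147uM) reagent injection, pH 7.8; triplicates.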

[8] = target: Cellular tumor antigen p53 (Homo sapiens) (UniProt P04637); assay: TOX21_p53_BLA_p2_ratio: Tox21 HCT-116 p53 Agonism Beta-lactamase Assay, Ratio, Phase 2 (AID 2283592)
Summary of the method: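 Gain-of-signal p53 agonism was scored from the beta-lactamase FRET ratio (460/530 nm, 405 nm excitation) in HCT116 cells treated 16 h at 37C, 5% CO2, with DMSO serving as negative control and baseline.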

[9] = TOX21_p53_BLA_p3_viability: Viability Assessment in the Tox21 HCT-116 p53 Agonism Beta-lactamase Assay, Phase 3 (AID 2283593);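 further: cells exposed to compound for 16 h before reading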
Summary of the method: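 HCT116 cells, 4000/well, dosed 5 h after plating by pin transfer (217-fold dilution from DMSO stock) and incubated 16 h at 37C, 5% CO2. Viability read as ATP luminescence with CellTiter-Glo after 30 min at room temperature.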

[10] = TOX21_p53_BLA_p4_viability: Viability Assessment in the Tox21 HCT-116 p53 Agonism Beta-lactamase Assay, Phase 4 (AID 2283597);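 further: hits lower the luminescence signal meaning cytotoxicity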
Summary of the method: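 Following a 16 h exposure at 37C, the treated HCT116 wells were first read for the FRET ratio. They were then lysed with CellTiter-Glo, and ATP luminescence was recorded after 30 min at room temperature.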

[11] = TOX21_p53_BLA_p5_viability: Viability Assessment in the Tox21 HCT-116 p53 Agonism Beta-lactamase Assay, Phase 5 (AID 2283600)
Summary of the method: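 After the 460/530 nm beta-lactamase measurement, the wells received an ATP-detection luciferase reagent; signal was read 30 min later at RT. Compound treatment lasted 16 h on cells pre-incubated 5 h post-seeding.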

[12] = ACEA_AR_agonist_AUC_viability: ACEA Biosciences xCELLigence Real-Time Cell Analysis on Androgen Receptor Agonism for Viability (AID 2283775)
Summary of the method: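 Real-time impedance tracking of 22Rv1 growth, readings every 5 min for 5 h then hourly; area-under-curve viability endpoint at 80 hours, relative to DMSO. Compounds at eight concentrations, 1:4 steps, top 100 uM, n = 2.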

Measured: AC50

Sequence of Luciferin 4-monooxygenase (Photinus pyralis) (P08659 whole entry, looked up): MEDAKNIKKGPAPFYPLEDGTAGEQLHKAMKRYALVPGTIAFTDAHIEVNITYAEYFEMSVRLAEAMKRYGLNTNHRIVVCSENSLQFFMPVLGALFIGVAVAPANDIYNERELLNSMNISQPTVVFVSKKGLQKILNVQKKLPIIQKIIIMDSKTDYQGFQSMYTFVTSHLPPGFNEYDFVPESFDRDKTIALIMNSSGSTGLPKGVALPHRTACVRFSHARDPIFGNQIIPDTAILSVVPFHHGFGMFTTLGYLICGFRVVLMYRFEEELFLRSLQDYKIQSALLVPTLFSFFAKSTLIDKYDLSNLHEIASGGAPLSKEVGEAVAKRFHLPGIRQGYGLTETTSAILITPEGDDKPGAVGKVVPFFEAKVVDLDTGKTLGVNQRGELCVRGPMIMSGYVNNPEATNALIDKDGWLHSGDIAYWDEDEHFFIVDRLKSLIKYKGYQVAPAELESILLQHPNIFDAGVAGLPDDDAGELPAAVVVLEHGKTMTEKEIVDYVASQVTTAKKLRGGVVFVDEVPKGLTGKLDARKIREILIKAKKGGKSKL
Sequence of Cellular tumor antigen p53 (Homo sapiens) (P04637 whole entry, looked up): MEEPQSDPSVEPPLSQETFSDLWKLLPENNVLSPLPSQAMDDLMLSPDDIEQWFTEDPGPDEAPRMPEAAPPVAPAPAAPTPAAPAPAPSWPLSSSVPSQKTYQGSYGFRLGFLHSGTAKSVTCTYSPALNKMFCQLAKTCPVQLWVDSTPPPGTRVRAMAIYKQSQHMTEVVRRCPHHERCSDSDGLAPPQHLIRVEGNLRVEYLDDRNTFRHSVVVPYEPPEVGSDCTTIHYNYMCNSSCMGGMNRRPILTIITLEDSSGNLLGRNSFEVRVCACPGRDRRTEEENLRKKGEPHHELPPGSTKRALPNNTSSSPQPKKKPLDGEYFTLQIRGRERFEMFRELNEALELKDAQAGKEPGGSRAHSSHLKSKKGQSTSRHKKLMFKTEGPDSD

O=C(c1ccccc1)c1ccc(O)c(O)c1O
active: [5] 2.12 µM
inactive: [1] | [2] | [3] | [4] | [6] | [7]

CCO[Si](CCCN=C=O)(OCC)OCC
inactive: [2]

O=S1(=O)OC(c2ccc(O)cc2)(c2ccc(O)cc2)c2ccccc21
active: [5] 24.9 µM and 22.2 µM | [6] 72 µM | [7] 36.6 µM and 21.5 µM
inactive: [6]

Cc1cccc(OCCOc2cccc(C)c2)c1
inactive: [8] | [2] | [3] | [4]

CC(C)c1ccc(C=O)cc1
inactive: [8] | [9]

CC(C)=CCCC(C)C=O (stereo unspecified)
inactive: [1] | [9] | [10] | [3] | [11] | [4]

O=P(O)(O)Oc1ccccc1
inactive: [2] | [10] | [3] | [11]

COC(=O)/C=C\C(=O)O
inactive: [1] | [9] | [3] | [11]

OC1OCCOC1O (stereo unspecified)
inactive: [8] | [2] | [10] | [4]

CCC(C)(C)C1CCCCC1OC(C)=O (stereo unspecified)
inactive: [8] | [2] | [3] | [11] | [4]

CCCOC(=O)CCCCC(=O)OCCC
inactive: [8] | [2] | [10] | [11]

CC1=CC[C@H]2C[C@@H]1C2(C)C
inactive: [1] | [10] | [12]

C=C(C)c1cccc(C(C)(C)N=C=O)c1
inactive: [8] | [3] | [11] | [4]

CO[Si](OC)(OC)c1ccccc1
inactive: [8] | [2] | [10] | [4]

CCC(C)OC(=O)c1ccc(O)cc1 (stereo unspecified)
inactive: [8] | [2] | [3] | [11] | [4]

O=C(Nc1ccccc1SSc1ccccc1NC(=O)c1ccccc1)c1ccccc1
active: [8] 58.3 µM and 56.6 µM | [2] 72.5 µM
inactive: [9] | [2] | [10] | [11]

O=C(O)CCCCCCCCCC(=O)O
inactive: [1] | [9] | [2] | [11] | [4]

O=C1CC2CC1C1CCCC21 (stereo unspecified)
inactive: [8] | [10] | [3]

CCCCCCC(O)CO (stereo unspecified)
inactive: [8] | [9] | [2] | [10] | [3] | [11]
